High-throughput results from PubChem BioAssay.
Shown are actives, neighbours in structure and some others; about 19% of the full set was active somewhere.
HT1080 IDH1KD tx – qHTS for induction of synthetic lethality in tumor cells producing 2HG: qHTS for the HT-1080-IDH1KD cell line. HT-1080 IDH1 knockdown viability, ATP luminescence, 48 h. Potency, µM (highest dose often 46.1 µM), for inactives: top-dose activity, negative = toxicity, most hits filed as cytotoxic. 360,000 tested, 2% active. AID 686971, 2013;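 note: potency is the fitted concentration of half-maximal effect; 0% = DMSO wells and -100% = cell-free medium wells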
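Assay cells: HT-1080 with IDH1 knockdown, 750 per well, RPMI/5% FBS. Exposure: 48 h at 37 °C following 2 h pre-incubation. Read: CellTiter-Glo luminescence; fitted concentration-response, curve class assigned.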
IL-1B inflam inh – qHTS for Inhibitors of Inflammasome Signaling: IL-1-beta AlphaLISA Primary Screen. THP-1 LPS/ATP IL-1B secretion, AlphaLISA, 16 h; stronger effect = lower value. activity change, % at 57.5 µM. 360,000 tested, 4.7% active. AID 743279, 2014; in the data active = activity change below about -50%; inconclusive = mostly about -30% to -49%
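THP-1 cells pretreated 1 hr with compounds (up to 57.5 uM final), then stimulated with LPS (250 ng/mL final) plus ATP (1.25 mM final); secreted IL-1B measured by AlphaLISA after 16 hr, decreased signal indicating inhibition.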
TDP1 cell noCPT – qHTS for Inhibitors of human tyrosyl-DNA phosphodiesterase 1 (TDP1): qHTS in cells in absence of CPT. DT40 Tdp1-/- hTDP1 cells, no CPT, ATP luminescence, 48 h. Potency, µM (series often up to 46.2 µM), for the others: at the top dose activity change, negative = growth inhibition, most hits filed as inhibitors. 420,000 tested, 15% active. AID 686978, 2013; note: potency is the fitted concentration of half-maximal effect; nearly all actives have a fitted effect of over 55% in size
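Compound effects on proliferation are scored in DT40 Tdp1-/-;hTDP1 cells in the absence of CPT. ATP levels (CellTiter-Glo luminescence) are recorded after a ≥48 hr, 37 °C incubation.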
HT1080NT lethal – qHTS for induction of synthetic lethality in tumor cells producing 2HG: qHTS for the HT-1080-NT fibrosarcoma cell line; HT-1080-NT fibrosarcoma viability, CellTiter-Glo ATP luminescence, 48 h; Potency, µM (titrated, usually from 46.1 µM), for the others: at the highest dose activity, negative = less viability, hits mostly cytotoxic; 360,000 tested, 1.6% active; AID 686970, 2013;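 note: NT is the 2HG producing partner of a matched IDH1 knockdown line; potency is the fitted concentration of half-maximal effect; 0% = DMSO-treated cells and -100% = media-only wells without cells; nearly all actives have a fitted effect of over 55% in size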
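Luminescent CellTiter-Glo readout after 48 hours of compound exposure at 37 degrees C defined viability of HT-1080-NT cells. Activity was normalized to DMSO wells and cell-free media wells; concentration-response curves were fitted and assigned curve classes.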
TDP1 cell CPT – qHTS for Inhibitors of human tyrosyl-DNA phosphodiesterase 1 (TDP1): qHTS in cells in presence of CPT; chicken DT40 Tdp1-/-;hTDP1 cells + 20 nM CPT, ATP luminescence, 48 h; Potency, µM (doses to about 46.2 µM), for the others: at the highest dose activity change, negative = growth inhibition, usual class: inhibitors; 420,000 tested, 12% active; AID 686979, 2013; note: potency is the fitted concentration of half-maximal effect; nearly all actives have a fitted effect of over 55% in size
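Chicken DT40 Tdp1-/- cells complemented with human TDP1, 400 cells/well, exposed to compounds plus 20 nM camptothecin for at least 48 h at 37 C; viability read as ATP content by CellTiter-Glo luminescence.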
The depositor's hits bear a star; ? = inconclusive; . = no result shown. Unless noted, calls come from the whole dose curve; as a rule, active = well fitted curve in the direction sought with a large enough effect; inconclusive = small, poorly fitted or top-dose-only effect, or another doubt; inactive = no such curve, though single readings can be large; an effect the other way counts as inactive or inconclusive. Unless noted, % is set by controls: 0 for no effect and ±100 for the full control effect.

SMILES | HT1080 IDH1KD tx | IL-1B inflam inh | TDP1 cell noCPT | HT1080NT lethal | TDP1 cell CPT
O=C(CSc1c2c(nc3ccccc13)CCCC2)NCc1ccco1 | 2.1% | 4.6 | 19.9% | 0.7% | 0.0%
CCOC(=O)C1CCC(CN(Cc2cccc(Br)c2)S(=O)(=O)c2ccc(Cl)cc2)CC1 (centres undefined) | . | . | 20.6µM* | . | 29.1µM*
Cn1cccc1C(=O)N1CCC2(CCCN(c3ccccn3)C2)CC1 | . | . | ? | . | -9.9%
CCN1CCN(c2c(Cl)cccc2NC(=O)c2ccc([N+](=O)[O-])cc2)CC1 | 10.0% | -12.2 | -9.6% | 0.7% | -28.9%
COc1ccc(CCNC(=O)Cn2c(=O)c3sccc3n(CC(=O)Nc3cccc(C(F)(F)F)c3)c2=O)cc1OC | . | . | -7.3% | . | -11.6%
COc1ccc2[nH]c(-c3cccc(F)c3)cc(=O)c2c1 | 0.517µM* | 27.0 | 0.231µM* | ? | 0.326µM*
O=C(COC(=O)/C=C/c1ccco1)Nc1cccc([N+](=O)[O-])c1 | -3.8% | 0.0 | -12.1% | 3.2% | -6.9%
CCC(C)[C@H](NC(=O)NCc1ccc(F)cc1)C(=O)O (some centres undefined) | 0.3% | 23.2 | 1.3% | -0.6% | 1.7%
COc1ccc(Cn2ccn(Cc3cccc(Cl)c3)c(=O)c2=O)cc1 | . | . | -19.3% | . | ?
C/C(=N\NC(=O)c1nnn(-c2nonc2N)c1CN(C)c1ccccc1)c1ccc(O)cc1 | -15.0% | -11.3 | 1.4% | -15.1% | -6.9%
O=C(c1ccc(S(=O)(=O)NCC2CCCO2)cc1)N1CCc2ccccc21 (centres undefined) | -0.8% | 7.5 | 20.6µM* | -2.4% | 20.6µM*
CCN(CC)CCCN(Cc1cc2cc3c(cc2[nH]c1=O)OCO3)C(=S)Nc1ccccc1OC | -9.6% | -29.4 | -14.7% | -15.1% | 18.4µM*
COc1ccc(-c2coc3c(C(=O)NCCN4CCOCC4)cccc23)c(C)c1 | ? | -19.6 | ? | ? | ?
Cc1ccc(NC(=O)CN2C(=O)CSc3ccc(S(=O)(=O)N(C)C)cc32)cc1C | . | . | ? | . | 16.4µM*
CNC(=S)NNC(=O)c1cc(C(C)(C)C)nn1Cc1ccc(F)cc1 | 0.0% | -0.4 | 16.4µM* | 21.7% | ?
Cc1c(C(=O)OCc2ccccc2)[nH]c2c1C(=O)CC(c1ccc(C(C)(C)C)cc1)C2 (centres undefined) | . | . | 18.4µM* | . | ?
COc1cc(Cn2c3ccc(NC(=S)NCc4ccc(C)cc4)cc3c(=O)n2C)ccc1F | -22.9% | -29.5 | 20.6µM* | -17.9% | ?
C/C(=N\NC1=NCCN1)c1ccc(Cl)cc1 | -17.4% | -28.1 | -36.8% | -22.6% | 1.3%
O=C(Nc1cccc(S(=O)(=O)N2CCOCC2)c1)c1cnn2c(C(F)F)cc(-c3ccccc3)nc12 | 9.0% | 41.7 | ? | 7.2% | ?
COC(C/C=C/C(=O)[C@H](C)OCc1ccccc1)OC | ? | -28.0 | 7.31µM* | 21.0% | 5.17µM*
COc1ccc(NC(=O)C2CCCN(S(=O)(=O)c3ccc4[nH]c(=O)ccc4c3)C2)cc1OC (centres undefined) | 1.5% | -3.1 | -1.5% | -2.1% | -10.0%
CC(CNC(=O)c1csc2c1CCCCC2)c1ccccc1 (centres undefined) | . | . | 16.4µM* | . | 20.6µM*
O=C(CSc1c2c(nc3cc(Cl)ccc13)CCCC2)NCCCN1CCOCC1 | ? | -100.9* | ? | ? | ?
CCOC(=O)N1CCN(CC(=O)Nc2sccc2C#N)CC1 | 4.4% | 68.0 | 14.6µM* | -6.4% | 20.6µM*
CCn1c(=O)cc(OCC(=O)NCc2ccc(F)cc2Cl)c2ccccc21 | . | . | 23.1µM* | . | ?
Cn1c(C(=O)NCCCN2CCCCCC2)cc2c(=O)n(C)c3ccccc3c21 | 3.4% | -29.4 | ? | 4.6% | 18.4µM*
COc1ccccc1NS(=O)(=O)c1cn(C)cn1 | 0.9% | -2.9 | 1.8% | 0.9% | 5.6%
